Screening results: PubChem, several laboratories
CYP2C9 inhib = blockers of cytochrome P450 2C9 activity – biochemical, luminescence, ADME assay, primary screen; CYP2C9 Supersomes, luciferin-H conversion; P11712; inhibition, % at 5 µM; hit rate 20% among 96,000;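 active means blocking of liver enzyme CYP2C9 beyond about 50% at 5 µM, limit read from the data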
CYP2C19 inh = blockers of cytochrome P450 2C19 activity – biochemical, luminescence, ADME assay, primary screen; P33261; hit rate 21% among 96,000; CYP2C19 Supersomes, luciferin-H EGE luminescence, 30 min; AID 778, 2007; inhibition, % at 5 µM;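 active means CYP2C19 inhibition above a set limit at 5 µM in the primary screen, cut at about 50% in these data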;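 further: plate controls were negative control wells for no effect and 2.5 mM tranylcypromine positive control for full effect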
Target sequence (P33261 whole entry, looked up): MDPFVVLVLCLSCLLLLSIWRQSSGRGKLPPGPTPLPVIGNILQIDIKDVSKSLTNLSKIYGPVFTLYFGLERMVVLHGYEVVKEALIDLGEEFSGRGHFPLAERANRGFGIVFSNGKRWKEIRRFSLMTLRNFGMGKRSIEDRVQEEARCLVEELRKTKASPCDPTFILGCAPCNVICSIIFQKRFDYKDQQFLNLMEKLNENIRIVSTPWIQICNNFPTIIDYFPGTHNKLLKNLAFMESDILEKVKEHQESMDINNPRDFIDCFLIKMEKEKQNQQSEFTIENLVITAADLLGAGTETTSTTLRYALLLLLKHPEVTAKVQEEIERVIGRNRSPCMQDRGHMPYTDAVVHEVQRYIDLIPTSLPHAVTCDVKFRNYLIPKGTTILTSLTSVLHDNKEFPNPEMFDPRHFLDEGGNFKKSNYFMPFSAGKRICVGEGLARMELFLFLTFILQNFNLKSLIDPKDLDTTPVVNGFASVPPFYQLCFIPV
MRP1 act = H69AR viability gain despite doxorubicin, primary screen, MRP-1 activator project, H69AR cells, CellTiter-Glo | hit rate 0.61% among 140,000 | AID 799, 2007 | viability rescue | viability increase, % at 10 µM;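 active means viability gain under doxorubicin at or above a set limit, the compound median plus 3 SD, cut at about 4.7% in these data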;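 further: MRP-1 overexpressing cells given doxorubicin 25 µM after compound pretreatment; 18-22 h compound pretreatment then 72 h with doxorubicin before readout; 0% = doxorubicin-only wells and 100% = vehicle-treated cells without doxorubicin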
CYP2C19 act = human CYP2C19 activators, primary screen, biochemical, luminescence; Cytochrome P450 2C19 (Homo sapiens), P33261; recombinant CYP2C19, luciferin-H EGE luminescence; hits give high values; 0 = fully inhibited enzyme, 1 = untreated enzyme; activation factor at 5 µM; 96,000 tested, under 10 active;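 active means activation factor of at least 2 at 5 µM in the primary screen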;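 further: 0 = wells with 2.5 mM tranylcypromine and 1 = vehicle-only wells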
MRP reversal = reversal of MRP1-mediated doxorubicin resistance, primary screen, H69AR cells, doxorubicin co-treatment | AID 602, 2007 | differential viability (reversal), % at 10 µM | hit rate 0.04% among 85,000 | H69AR cells + 2 uM doxorubicin, CellTiter-Glo, 72 h;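 active means viability drop by adding the cancer drug above about 55%, with treated viability meeting a 40% cutoff, limit read from the data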;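 further: viability without doxorubicin minus viability with 2 µM doxorubicin for each compound; larger differential means the compound sensitizes cells more to doxorubicin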
CYP2C9 act = human CYP2C9 activators, primary screen, biochemical, luminescence | Cytochrome P450 2C9 (Homo sapiens), P11712 | recombinant CYP2C9, luciferin-H conversion; hits give high values; factor 1 = untreated enzyme, 0 = blocked | activation factor at 5 µM | hit rate 1.4% among 96,000;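 active means activation factor of 2 or more for CYP2C9 at a 5 µM dose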;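 further: 0 = sulfaphenazole-blocked wells and 1 = vehicle-only wells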
Starred values were filed as active, the others as inactive; x = no result given. An excerpt weighted towards active compounds, which were near 21% of everything screened.

SMILES | CYP2C9 inhib | CYP2C19 inh | MRP1 act | CYP2C19 act | MRP reversal | CYP2C9 act
CCOc1ccc(N(CC(=O)NCC2CCCO2)S(=O)(=O)c2ccc(Cl)cc2)cc1 (configuration not stated) | 45 | 88* | 0 | 0.1 | 16 | 0.6
O=C1Cc2ccccc2C(=O)N1Cc1ccccc1 | 26 | 85* | -1 | 0.2 | -23 | 0.7
CCOc1cc(N2CCOCC2)c(OCC)cc1NC(=O)COc1ccc2ccc(=O)oc2c1 | x | x | -3 | x | x | x
COc1cc2c(cc1NCc1ccccn1)oc1ccccc12 | x | x | -4 | x | 18 | x
COc1ccccc1NS(=O)(=O)/C=C/c1ccccc1 | x | x | -2 | x | x | x
O=C(Nc1nc2ccccc2s1)C1CC(=O)N(c2ccc(F)cc2)C1 (configuration not stated) | 32 | 8 | -2 | 0.9 | -24 | 0.7
COc1ccc(CN(Cc2cccnc2)C(=S)NCCc2ccccc2)cc1OC | 94* | 96* | -4 | 0 | x | 0.1
COc1ccc2cc(S(=O)(=O)N3CCCCC3)ccc2c1S(=O)(=O)N1CCCCC1 | 52* | 25 | -1 | 0.8 | 3 | 0.5
C/C(=N/NC(=O)Cc1cccs1)c1ccco1 | x | x | -2 | x | x | x
Cc1nc(C)c(C(=O)NNS(=O)(=O)c2ccccc2)s1 | x | x | 5.2* | x | x | x
COc1cccc(C2C(C#N)=C(N)Oc3cc(N)ccc32)c1OC (configuration not stated) | x | x | -2 | x | x | x
Nc1nonc1-c1noc(CCCOc2ccc(Cl)cc2Cl)n1 | -12 | 40 | -1 | 0.6 | 2 | 1.1
CCn1cc(C(=O)N2CCN(c3cccc(Cl)c3)CC2)c2cc(OC)c(OC)cc2c1=O | 80* | 76* | -2 | 0.2 | x | 0.2
COc1cccc(NC(=O)Cc2cn(C)c3ccccc23)c1 | -281 | 33 | -3 | 0.7 | 1 | 3.8*
Cc1cc(=O)c(C(=O)O)cn1Nc1ccc(Cl)cc1 | -5 | 12 | 0 | 0.9 | -4 | 1.1
O=C(OCCN=C1NS(=O)(=O)c2ccccc21)C1CC(=O)N(c2ccc3ccccc3c2)C1 (configuration not stated) | -34 | 31 | 1 | 0.7 | 23 | 1.3
O=C(Cc1ccccn1)Nc1ccccc1 | -16 | 0 | -3 | 1 | -11 | 1.2
COc1cccc(/C=N/N2C(=O)CSC2=S)c1O | x | x | 8.0* | x | x | x
CCC1CCCCN1C(=O)C1CC(c2cc(Cl)c(OC)cc2OC)=NO1 (configuration not stated) | -94 | 72* | -2 | 0.3 | 6 | 1.9
Cc1nnc2n(c1=O)N=C(c1ccc(Cl)cc1)CS2 | x | x | 0 | x | x | x
CC(C)(C)NS(=O)(=O)c1ccc(NS(=O)(=O)Cc2ccccc2)cc1 | 81* | 72* | 1 | 0.3 | -1 | 0.2
Cc1ccc(NC(=O)N2N=C(c3ccc(F)cc3)CC2c2ccc(F)cc2)cc1 (configuration not stated) | x | x | 3 | x | x | x
CC(C)C(OC(=O)c1cc2occc2n1C)C(=O)NCc1ccc2c(c1)OCO2 (configuration not stated) | 85* | 74* | -3 | 0.3 | -4 | 0.1
O=c1c2ccccc2nc(-c2ccoc2)n1CCc1ccccc1 | 56* | 58* | 1 | 0.4 | 1 | 0.4
CC(Sc1nnc(NC2CCCCC2)s1)C(=O)Nc1ccc2c(c1)C(=O)c1ccccc1C2=O (configuration not stated) | x | x | 1 | x | x | x
SMILES | CYP2C9 inhib | CYP2C19 inh | MRP1 act | CYP2C19 act | MRP reversal | CYP2C9 act
O=C(COc1ccc(S(=O)(=O)N2CCCC2)cc1Cl)NCc1ccc2c(c1)OCO2 | 46 | 16 | 2 | 0.8 | x | 0.5
CC(C)Oc1cccc(C(=O)NC(=S)Nc2ccccc2)c1 | x | x | -3 | x | x | x
COc1ccc(NC(=O)c2cc(Cl)ccc2NC(=O)c2ccco2)c(OC)c1 | 94* | 73* | -1 | 0.3 | -1 | 0.1
CCOC(=O)C1=C(CSc2nc3ccccc3s2)NC(=O)NC1c1ccc(OC)cc1 (configuration not stated) | 46 | 60* | -1 | 0.4 | x | 0.5
CS(=O)(=O)N(CC(=O)NCC1CCCO1)Cc1ccc(Cl)cc1 (configuration not stated) | 4 | 78* | 0 | 0.2 | 13 | 1
CN1CCN(c2ccccc2NC(=O)C(Cc2ccccc2)n2cccc2)CC1 (configuration not stated) | x | x | -5 | x | x | x
CCCNC(=O)c1ccc(-c2nc3ccccc3s2)s1 | -3 | 21 | -2 | 0.8 | -17 | 1
COC(=O)CSc1nsc(SCC(=O)OC)c1C#N | 23 | 54* | -1 | 0.5 | 5 | 0.8
COc1ccc(OC)c(NC(=O)CN2C(=O)C3(OCCCO3)c3ccccc32)c1 | 69* | 14 | -5 | 0.9 | -6 | 0.3
CCC(Oc1ccc2c(c1)C(=O)CC(C)(C)O2)C(=O)NCCN1CCCCCC1 (configuration not stated) | 23 | 22 | -2 | 0.8 | 0 | 0.8
CCn1c(=O)cc(SCC(=O)N2CCC(C)CC2)c2ccccc21 | -170 | 38 | -3 | 0.6 | 8 | 2.7*
CCc1cc(C(=O)OC)c(NC(=O)C2CC(=O)NN2Cc2ccccc2)s1 (configuration not stated) | 47 | 28 | -5 | 0.7 | x | 0.5
Cc1cccc(NC(=O)Cn2cnc3c(oc4nc5c(cc43)COC(C)(C)C5)c2=O)c1 | x | x | -3 | x | x | x
O=C(Nc1nc2ccccc2s1)C1CC(=O)N(c2ccc(Br)cc2)C1 (configuration not stated) | 46 | 0 | 0 | 1 | -7 | 0.5
COc1cc(C2c3c(oc4ccccc4c3=O)C(=O)N2c2ccc(C)cn2)ccc1O (configuration not stated) | 68* | 9 | -1 | 0.9 | -9 | 0.3
COc1cc(S(=O)(=O)N2CCOCC2)ccc1NC(=O)COC(=O)c1ccccn1 | 20 | 4 | -2 | 1 | 3 | 0.8
Cc1ccc(/C=N/N2CCN(Cc3cccc4ccccc34)CC2)o1 | -33 | 12 | -2 | 0.9 | 17 | 1.3
CN(C)c1oc(COc2ccccc2F)nc1C#N | 42 | 92* | 0 | 0.1 | 13 | 0.6
Clc1ccc(C2=Nn3c(nnc3-c3n[nH]c4c3CCC4)SC2)cc1Cl | x | x | -7 | x | x | x
CCN(CC)S(=O)(=O)c1ccc(Cl)c(C(=O)Nc2nnc(C)s2)c1 | 80* | -7 | -1 | 1.1 | 13 | 0.2
C#CCOCCOCCOCCNc1nc(N2CCN(C(=O)Cn3cc(CCO)nn3)CC2)nc(N2CCN(C(=O)[C@H](C(C)C)n3cc(CCO)nn3)CC2)n1 | x | x | 0 | x | x | x
CCOC(=O)c1c(N)sc(-c2ccccc2)c1C | x | x | -2 | x | 13 | x
